# Experimental data as given in publication PMC7862700, “An all-to-all approach to the identification of sequence-specific readers for epigenetic DNA modifications on cytosine”.
# Legend:
# Experiment in all cases: DAPPL (digital affinity profiling via proximity ligation, sequencing); 10 mM Tris-HCl pH 7.5, 50 mM NaCl, 1 mM DTT, 4% glycerol, room temperature, 30 min; GST-TFs on glutathione beads, 16-mer random dsDNA library, 0.1% formaldehyde crosslink after washing; high values mean tight binding
# Details in all cases: protein: recombinant; tags: N-terminal GST; dsDNA, one strand shown
# [1] = molecular target: ETV1 (Homo sapiens, UniProt P50549 1-477)
# In short: (§1)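 Yeast served to express human transcription factors as GST fusions, which were then captured on glutathione beads and labelled with DNA barcodes. Pooled with a tag-only sample, they were incubated with 200 nmole of a 16-mer random double-stranded DNA library for 30 min at room temperature in Tris/NaCl/DTT/glycerol buffer, washed, crosslinked with 0.1% formaldehyde, ligated by proximity, amplified by PCR and sequenced. Dividing each hexamer's read frequency for a factor by its frequency for the tag-only sample gives the binding signal.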
# [2] = molecular target: T1, ERF (Homo sapiens, UniProt P50548 1-548)
# T1 sequence: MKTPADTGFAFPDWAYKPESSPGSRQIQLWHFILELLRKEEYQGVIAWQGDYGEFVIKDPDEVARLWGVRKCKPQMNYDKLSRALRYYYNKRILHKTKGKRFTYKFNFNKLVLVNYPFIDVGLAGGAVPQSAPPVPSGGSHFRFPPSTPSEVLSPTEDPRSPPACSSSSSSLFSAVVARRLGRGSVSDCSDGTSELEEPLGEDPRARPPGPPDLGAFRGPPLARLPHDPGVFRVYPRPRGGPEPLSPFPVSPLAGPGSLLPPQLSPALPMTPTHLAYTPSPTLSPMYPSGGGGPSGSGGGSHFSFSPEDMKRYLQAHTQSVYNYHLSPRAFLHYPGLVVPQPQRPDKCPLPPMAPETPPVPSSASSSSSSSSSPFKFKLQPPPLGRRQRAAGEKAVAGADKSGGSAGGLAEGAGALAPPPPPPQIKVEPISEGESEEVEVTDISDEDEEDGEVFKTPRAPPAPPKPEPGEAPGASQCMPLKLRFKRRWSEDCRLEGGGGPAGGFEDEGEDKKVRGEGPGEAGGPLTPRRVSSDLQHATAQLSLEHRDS
# In short: as §1
# [3] = molecular target: T2, ETV3L (Homo sapiens, UniProt Q6ZN32 1-361)
# T2 sequence: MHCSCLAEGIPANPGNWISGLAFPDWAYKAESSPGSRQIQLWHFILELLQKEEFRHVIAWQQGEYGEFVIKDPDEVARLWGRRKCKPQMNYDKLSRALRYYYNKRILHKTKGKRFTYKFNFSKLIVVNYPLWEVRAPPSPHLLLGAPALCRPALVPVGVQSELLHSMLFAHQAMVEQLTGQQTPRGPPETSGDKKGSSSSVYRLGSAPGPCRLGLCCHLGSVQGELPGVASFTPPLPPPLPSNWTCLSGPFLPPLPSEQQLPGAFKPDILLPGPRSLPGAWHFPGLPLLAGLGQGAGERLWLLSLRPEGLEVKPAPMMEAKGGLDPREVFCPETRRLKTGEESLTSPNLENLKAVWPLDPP
# In short: as §1
# [4] = molecular target: T3, ETS2 (Homo sapiens, UniProt P15036 1-469)
# T3 sequence: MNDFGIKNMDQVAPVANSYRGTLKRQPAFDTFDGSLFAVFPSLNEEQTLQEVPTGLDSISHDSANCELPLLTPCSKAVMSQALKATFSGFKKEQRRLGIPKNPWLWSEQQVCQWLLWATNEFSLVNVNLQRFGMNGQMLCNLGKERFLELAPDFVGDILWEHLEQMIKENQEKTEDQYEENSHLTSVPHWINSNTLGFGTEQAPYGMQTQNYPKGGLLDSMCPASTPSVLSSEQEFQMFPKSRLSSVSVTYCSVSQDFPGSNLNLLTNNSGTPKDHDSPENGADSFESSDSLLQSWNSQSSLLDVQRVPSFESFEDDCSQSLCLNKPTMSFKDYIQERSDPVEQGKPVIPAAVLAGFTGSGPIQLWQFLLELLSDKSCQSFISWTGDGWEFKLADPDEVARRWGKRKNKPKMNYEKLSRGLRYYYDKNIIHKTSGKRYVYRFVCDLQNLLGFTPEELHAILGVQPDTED
# In short: as §1
# [5] = molecular target: T4, SPDEF (Homo sapiens, UniProt O95238 1-335)
# T4 sequence: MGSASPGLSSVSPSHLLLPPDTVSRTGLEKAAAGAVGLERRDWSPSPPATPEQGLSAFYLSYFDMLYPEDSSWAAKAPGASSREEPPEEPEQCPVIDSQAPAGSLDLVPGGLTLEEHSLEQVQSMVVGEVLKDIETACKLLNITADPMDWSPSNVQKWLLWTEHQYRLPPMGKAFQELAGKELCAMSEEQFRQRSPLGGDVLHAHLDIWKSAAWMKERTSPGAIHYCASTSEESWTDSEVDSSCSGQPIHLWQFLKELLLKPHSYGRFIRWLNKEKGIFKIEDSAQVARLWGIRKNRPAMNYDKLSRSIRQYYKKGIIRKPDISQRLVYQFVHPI
# In short: as §1
# [6] = molecular target: T5, ETV7 (Homo sapiens, UniProt Q9Y603 1-341)
# T5 sequence: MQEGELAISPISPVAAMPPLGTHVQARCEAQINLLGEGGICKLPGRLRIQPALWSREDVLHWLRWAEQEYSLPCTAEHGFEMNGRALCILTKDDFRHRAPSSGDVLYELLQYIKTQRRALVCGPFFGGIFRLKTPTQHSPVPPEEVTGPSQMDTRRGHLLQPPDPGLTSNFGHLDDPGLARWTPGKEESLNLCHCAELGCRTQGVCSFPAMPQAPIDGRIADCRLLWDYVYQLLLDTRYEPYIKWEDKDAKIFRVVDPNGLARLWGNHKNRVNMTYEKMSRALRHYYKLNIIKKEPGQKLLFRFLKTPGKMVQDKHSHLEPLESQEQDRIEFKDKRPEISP
# In short: as §1
# [7] = molecular target: T6, ELF5 (Homo sapiens, UniProt Q9UKW6-2 1-255)
# T6 sequence: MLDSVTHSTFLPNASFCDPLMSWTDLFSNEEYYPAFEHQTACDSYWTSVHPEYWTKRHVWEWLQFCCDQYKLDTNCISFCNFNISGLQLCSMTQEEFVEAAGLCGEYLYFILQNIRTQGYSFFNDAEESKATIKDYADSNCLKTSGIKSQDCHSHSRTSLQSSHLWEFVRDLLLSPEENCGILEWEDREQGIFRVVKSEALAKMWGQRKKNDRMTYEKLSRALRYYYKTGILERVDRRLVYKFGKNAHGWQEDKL
# In short: as §1
# [8] = molecular target: T7, ETV3 (Homo sapiens, UniProt P41162-2 1-143)
# T7 sequence: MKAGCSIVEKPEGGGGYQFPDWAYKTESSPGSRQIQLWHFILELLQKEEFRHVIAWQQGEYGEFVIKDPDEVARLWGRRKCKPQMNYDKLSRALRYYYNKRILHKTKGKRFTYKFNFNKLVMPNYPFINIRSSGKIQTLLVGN
# In short: as §1
# [9] = molecular target: ETV6 (Homo sapiens, UniProt P41212 1-452)
# In short: as §1
# ETV6, sequence (P41212 whole entry): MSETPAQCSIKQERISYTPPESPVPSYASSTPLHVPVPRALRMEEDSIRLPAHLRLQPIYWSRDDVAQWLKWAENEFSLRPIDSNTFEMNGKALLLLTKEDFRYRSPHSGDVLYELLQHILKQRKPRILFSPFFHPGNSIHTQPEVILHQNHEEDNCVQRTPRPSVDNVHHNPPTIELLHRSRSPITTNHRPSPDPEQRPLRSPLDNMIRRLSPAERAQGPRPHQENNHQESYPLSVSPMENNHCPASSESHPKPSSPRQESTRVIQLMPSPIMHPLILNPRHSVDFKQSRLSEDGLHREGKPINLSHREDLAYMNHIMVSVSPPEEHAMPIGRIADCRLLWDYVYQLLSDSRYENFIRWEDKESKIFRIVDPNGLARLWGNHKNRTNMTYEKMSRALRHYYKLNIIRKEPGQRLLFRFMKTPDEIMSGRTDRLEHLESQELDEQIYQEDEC
# ETV1, sequence (P50549 whole entry, the tested form may be a part): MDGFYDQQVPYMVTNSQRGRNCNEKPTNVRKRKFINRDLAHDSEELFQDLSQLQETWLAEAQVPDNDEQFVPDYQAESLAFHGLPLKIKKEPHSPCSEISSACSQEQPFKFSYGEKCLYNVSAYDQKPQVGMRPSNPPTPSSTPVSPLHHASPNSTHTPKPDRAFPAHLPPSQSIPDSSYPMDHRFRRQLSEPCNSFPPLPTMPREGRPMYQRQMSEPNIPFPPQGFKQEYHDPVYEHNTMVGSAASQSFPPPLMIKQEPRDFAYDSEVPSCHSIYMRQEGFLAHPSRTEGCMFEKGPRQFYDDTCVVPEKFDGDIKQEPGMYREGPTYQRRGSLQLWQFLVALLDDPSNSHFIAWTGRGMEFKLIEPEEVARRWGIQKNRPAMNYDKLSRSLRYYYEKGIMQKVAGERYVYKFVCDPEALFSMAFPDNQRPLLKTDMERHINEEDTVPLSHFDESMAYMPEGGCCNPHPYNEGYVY
sequence,measurement,setting,value
CTCCCA,binding signal,[1],"1.32 fold enrichment (6-mer frequency, TF over GST control)"
same,binding signal,[2],"1.54 fold enrichment (6-mer frequency, TF over GST control)"
same,binding signal,[3],"1.29 fold enrichment (6-mer frequency, TF over GST control)"
same,binding signal,[4],"1.37 fold enrichment (6-mer frequency, TF over GST control)"
same,binding signal,[5],"1.42 fold enrichment (6-mer frequency, TF over GST control)"
same,binding signal,[6],"1.07 fold enrichment (6-mer frequency, TF over GST control)"
same,binding signal,[7],"1.41 fold enrichment (6-mer frequency, TF over GST control)"
same,binding signal,[8],"1.34 fold enrichment (6-mer frequency, TF over GST control)"
same,binding signal,[9],"1.46 fold enrichment (6-mer frequency, TF over GST control)"
